# Laboratory results from the supplement of paper PMC8728848.
# The full list was thinned out, with the strongest signals kept by preference.
# B1: EPL1 (Trichoderma atroviride), A0PCX2 (protein)
# chain: MQLSNLFKLALFTAAVSADTVSYDTGYDDASRSLTVVSCSDGTNGLITRYHWQTQGQIPRFPYIGGAQAVAGWNSPNCGTCWKLTYSGKTIYVLAIDHTAAGFNIGLDAMNALTNGNAVALGRVSATASQVAVSNCGL
# How the values were obtained:
# Experiment in all cases: glycan array binding signal (z-score within array); higher = stronger binding
# Conditions in all cases: glycan notation: IUPAC condensed, linker removed
# [1] = molecular target: Fuc(a1-2)Gal(b1-3)GlcNAc6S
# Method in brief: (§1)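 The binding signal is a Z-score computed within each array and averaged over linkers. Arrays of the same protein sequence at different concentrations or buffers were also averaged together. Data originate from 3228 arrays in the Consortium for Functional Glycomics database, kept only where the protein sequence was available.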
# [2] = molecular target: Fuc(a1-2)Gal(b1-3)[Fuc(a1-4)]GlcNAc(b1-3)[Fuc(a1-3)[Gal(b1-4)]GlcNAc(b1-6)]Gal(b1-4)Glc
# Method in brief: as §1
# [3] = molecular target: Fuc(a1-2)Gal(b1-4)GlcNAc(b1-3)Gal(b1-4)GlcNAc(b1-2)Man(a1-3)[Fuc(a1-2)Gal(b1-4)GlcNAc(b1-3)Gal(b1-4)GlcNAc(b1-2)Man(a1-6)]Man(b1-4)GlcNAc(b1-4)GlcNAc
# Method in brief: as §1
# [4] = molecular target: Fuc(a1-2)Gal(b1-4)[Fuc(a1-3)]GlcNAc
# Method in brief: as §1
# [5] = molecular target: Fuc(a1-2)Gal6S(b1-3)GlcNAc
# Method in brief: as §1
# [6] = molecular target: Fuc(a1-2)[Gal(a1-3)]Gal(b1-3)GlcNAc(b1-2)Man(a1-3)[Fuc(a1-2)[Gal(a1-3)]Gal(b1-3)GlcNAc(b1-2)Man(a1-6)]Man(b1-4)GlcNAc(b1-4)[Fuc(a1-6)]GlcNAc
# Method in brief: as §1
# [7] = molecular target: Fuc(a1-2)[GalNAc(a1-3)]Gal(b1-4)[Fuc(a1-3)]GlcNAc(b1-3)GalNAc
# Method in brief: as §1
# [8] = molecular target: Fuc(a1-2)[GalNAc(b1-3)]Gal
# Method in brief: as §1
# [9] = molecular target: Fuc(a1-3)[Gal(b1-4)]GlcNAc(b1-2)Man
# Method in brief: as §1
# [10] = molecular target: Fuc(a1-3)[GalNAc(b1-4)]GlcNAc
# Method in brief: as §1
# [11] = molecular target: Fuc(a1-3)[GalNAc(b1-4)]GlcNAc6S
# Method in brief: as §1
# Fuc(a1-4)GlcNAc = molecular target: Fuc(a1-4)GlcNAc
# Method in brief: as §1
# [12] = molecular target: Gal(a1-3)Gal(b1-4)GlcNAc(b1-2)Man(a1-3)[Gal(a1-3)Gal(b1-4)GlcNAc(b1-2)Man(a1-6)]Man(b1-4)GlcNAc(b1-4)GlcNAc
# Method in brief: as §1
# [13] = molecular target: Gal(a1-3)Gal(b1-4)[Fuc(a1-3)]GlcNAc(b1-2)Man(a1-3)[Gal(a1-3)Gal(b1-4)[Fuc(a1-3)]GlcNAc(b1-2)Man(a1-6)]Man(b1-4)GlcNAc(b1-4)GlcNAc
# Method in brief: as §1
# Gal(a1-3)GalNAc = molecular target: Gal(a1-3)GalNAc
# Method in brief: as §1
# [14] = molecular target: Gal(b1-3)GlcNAc(b1-3)Gal(b1-4)Glc
# Method in brief: as §1
# [15] = molecular target: Gal(b1-3)GlcNAc(b1-3)Gal(b1-4)GlcNAc
# Method in brief: as §1
# [16] = molecular target: Gal(b1-3)GlcNAc(b1-3)Gal(b1-4)GlcNAc(b1-2)[Gal(b1-3)GlcNAc(b1-3)Gal(b1-4)GlcNAc(b1-6)]Man(a1-6)[Gal(b1-3)GlcNAc(b1-3)Gal(b1-4)GlcNAc(b1-2)Man(a1-3)]Man(b1-4)GlcNAc(b1-4)[Fuc(a1-6)]GlcNAc
# Method in brief: as §1
# [17] = molecular target: Gal(b1-3)[Fuc(a1-4)]GlcNAc(b1-6)GalNAc
# Method in brief: as §1
# [18] = molecular target: Gal(b1-4)GlcNAc(b1-2)[Gal(b1-4)GlcNAc(b1-4)]Man(a1-3)[Gal(b1-4)GlcNAc(b1-2)[Gal(b1-4)GlcNAc(b1-6)]Man(a1-6)]Man(b1-4)GlcNAc(b1-4)GlcNAc
# Method in brief: as §1
# [19] = molecular target: Gal(b1-4)GlcNAc(b1-3)Gal(b1-3)GlcNAc
# Method in brief: as §1
# [20] = molecular target: Gal(b1-4)GlcNAc(b1-3)Gal(b1-4)Glc
# Method in brief: as §1
# [21] = molecular target: Gal(b1-4)GlcNAc(b1-3)Gal(b1-4)GlcNAc(b1-3)Gal(b1-4)GlcNAc
# Method in brief: as §1
# Gal3S(b1-3)GlcNAc = molecular target: Gal3S(b1-3)GlcNAc
# Method in brief: as §1
# Gal3S(b1-4)GlcNAc = molecular target: Gal3S(b1-4)GlcNAc
# Method in brief: as §1
# [22] = molecular target: Gal3S(b1-4)[Fuc(a1-3)]GlcNAc
# Method in brief: as §1
# Gal4S(b1-4)GlcNAc = molecular target: Gal4S(b1-4)GlcNAc
# Method in brief: as §1
# GalNAc(b1-4)GlcNAc = molecular target: GalNAc(b1-4)GlcNAc
# Method in brief: as §1
# [23] = molecular target: GlcNAc(a1-4)Gal(b1-3)GlcNAc
# Method in brief: as §1
# [24] = molecular target: GlcNAc(a1-6)Gal(b1-4)GlcNAc
# Method in brief: as §1
binder,measurement,setting,value
B1,glycan array binding signal (z-score),[1],-0.466
same,glycan array binding signal (z-score),[2],-0.315
same,glycan array binding signal (z-score),[3],-0.05
same,glycan array binding signal (z-score),[4],0.212
same,glycan array binding signal (z-score),[5],-0.249
same,glycan array binding signal (z-score),[6],0.105
same,glycan array binding signal (z-score),[7],21.1
same,glycan array binding signal (z-score),[8],-0.54
same,glycan array binding signal (z-score),[9],0.185
same,glycan array binding signal (z-score),[10],0.203
same,glycan array binding signal (z-score),[11],-0.245
same,glycan array binding signal (z-score),Fuc(a1-4)GlcNAc,3.1
same,glycan array binding signal (z-score),[12],0.847
same,glycan array binding signal (z-score),[13],0.929
same,glycan array binding signal (z-score),Gal(a1-3)GalNAc,-0.034
same,glycan array binding signal (z-score),[14],1.82
same,glycan array binding signal (z-score),[15],-0.163
same,glycan array binding signal (z-score),[16],0.678
same,glycan array binding signal (z-score),[17],-0.249
same,glycan array binding signal (z-score),[18],0.128
same,glycan array binding signal (z-score),[19],-0.08
same,glycan array binding signal (z-score),[20],-0.362
same,glycan array binding signal (z-score),[21],0.071
same,glycan array binding signal (z-score),Gal3S(b1-3)GlcNAc,0.668
same,glycan array binding signal (z-score),Gal3S(b1-4)GlcNAc,0.311
same,glycan array binding signal (z-score),[22],-0.154
same,glycan array binding signal (z-score),Gal4S(b1-4)GlcNAc,0.422
same,glycan array binding signal (z-score),GalNAc(b1-4)GlcNAc,1.34
same,glycan array binding signal (z-score),[23],0.056
same,glycan array binding signal (z-score),[24],-0.234
